Source: PubChem
PNC assembly inh = blocks assembly of the perinucleolar compartment; activity change (PNC), negative = inhibition, % at 10 µM; 140,000 compounds, 3.1% hits; PC3M PTB-GFP, PNC prevalence imaging, 16 h; stronger effect = lower value;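 active = readout at or below -70, meaning at least 70% loss of cells showing the perinucleolar compartment, a nuclear body marking cancer cells; inconclusive = readout between -30 and a set limit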;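 also: plate controls were DMSO wells for no effect and camptothecin positive control wells for full effect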
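PC3M cells stably expressing PTB-GFP, 750–1000 cells/well, treated 16 h at 37 °C with compound (23 nl of library stock), in duplicate. After paraformaldehyde fixation and Hoechst stain, imaged at 20x; PNC prevalence scored by image analysis.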
IMPase Li cell = IMPase inhibition in cells with lithium potentiation | Potency, µM (series often up to 59.4 µM), for the others: at the highest dose activity, negative = IMPase inhibition, most hits filed as inhibitors | CHO-M1 cells, IP1 TR-FRET (IP-One), carbachol + lithium | 210,000 compounds, 0.35% hits;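 also: IP1 builds up when IMPase is blocked and the TR-FRET signal falls; potency is read from the fitted curve at half-maximal effect; plate controls were basal vehicle for no effect and high inhibitor control for full effect; nearly all actives have a fitted effect of over 50% in size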
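IP1 accumulation measured by competitive TR-FRET in lysed CHO-M1 cells after 30 min compound exposure at 37C, with a small lithium addition to potentiate weak responses. Hill-equation AC50 from ratio and donor-channel data.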
NPSR antag = neuropeptide S receptor (human) antagonism, cAMP. Q6W5P4. CHO-NPSR cells, cAMP TR-FRET, antagonist mode. Potency, µM (titrated, usually from 38.3 µM), without a hit: at the top dose activity change, negative = inhibition, actives largely listed as inhibitors. 220,000 compounds, 1% hits. AID 1461; also: potency is read from the fitted curve at half-maximal effect; nearly all actives have a fitted effect of over 50% in size
Target sequence (Q6W5P4 whole entry, looked up): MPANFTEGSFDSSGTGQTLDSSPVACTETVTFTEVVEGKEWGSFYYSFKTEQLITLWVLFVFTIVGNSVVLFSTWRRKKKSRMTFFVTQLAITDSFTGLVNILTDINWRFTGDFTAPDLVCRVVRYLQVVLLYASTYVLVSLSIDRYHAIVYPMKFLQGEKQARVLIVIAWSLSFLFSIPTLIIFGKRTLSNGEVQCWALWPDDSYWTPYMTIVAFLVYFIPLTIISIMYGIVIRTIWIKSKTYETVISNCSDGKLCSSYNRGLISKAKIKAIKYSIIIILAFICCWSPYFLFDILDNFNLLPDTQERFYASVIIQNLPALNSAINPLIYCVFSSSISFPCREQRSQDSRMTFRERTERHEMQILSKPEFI
ALDH1A1 block = blocks purified human ALDH1A1 activity. 220,000 compounds, 7.3% hits. P00352. Potency, µM (doses to about 75.3 µM), for inactives: at the top dose activity, negative = inhibition, hits mostly inhibitors. Purified ALDH1A1, NADH fluorescence, propionaldehyde substrate; active = well fitted inhibition curve with a large enough effect, not every such curve was filed as active; inconclusive = small, poorly fitted or top-dose-only effect, or another doubt; inactive = no such curve, though single readings can be large or run the other way;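 also: potency is read from the fitted curve at half-maximal effect; plate controls were no enzyme wells and a reference inhibitor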
IMPase inh = membrane-permeable compound that blocks inositol monophosphatase. P97697. inhibition (IP1 accumulation), % at 46.1 µM. CHO-M1 cells, IP1 accumulation, HTRF TR-FRET ratio. 120,000 tested, under 10 active; active = well fitted curve in the direction sought with a large enough effect in the signal ratio, not every such curve was filed as active; inconclusive = small, poorly fitted or top-dose-only effect, or a change in a side signal; inactive = no such curve, though single readings can be large or run the other way; the % refers to the signal ratio;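 also: cells stimulated with carbachol in lithium chloride buffer; plate controls were DMSO basal wells for no effect and reference inhibitor wells for full effect; higher means more IMPase inhibition seen as more IP1 and lower FRET ratio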
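CHO-M1 cells (CHO stably expressing M1 receptor), compound up to 46 uM final, stimulated with carbachol (50 uM as added) in buffer with 50mM LiCl, pH 7.4, 30 min at 37C. Cytosolic IP1 read by TR-FRET; AC50 from Hill fits.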
HPGD block = HPGD (human) dehydrogenase inhibition; P15428; purified HPGD, NADH fluorescence kinetic, PGE2 substrate; Potency, µM, without a hit: at the highest dose activity change, negative = inhibition, actives largely listed as inhibitors; 150,000 compounds, 4.3% hits; AID 894; active = well fitted inhibition curve with a large enough effect, not every such curve was filed as active; inconclusive = small, poorly fitted or top-dose-only effect, or another doubt; inactive = no such curve, though single readings can be large or run the other way; also: potency is read from the fitted curve at half-maximal effect
Target sequence (P15428 whole entry, looked up): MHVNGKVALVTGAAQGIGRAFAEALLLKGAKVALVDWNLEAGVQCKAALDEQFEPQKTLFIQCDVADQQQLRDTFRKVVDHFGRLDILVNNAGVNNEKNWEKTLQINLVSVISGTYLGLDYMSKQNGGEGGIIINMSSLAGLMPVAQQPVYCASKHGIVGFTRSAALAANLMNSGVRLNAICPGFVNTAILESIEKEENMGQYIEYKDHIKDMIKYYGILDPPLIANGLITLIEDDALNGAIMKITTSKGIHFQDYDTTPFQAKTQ
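NADH formation kinetics: reaction with 30 uM PGE2 and 1 mM NAD+ (final), 20 nM enzyme, Tris-HCl pH 8 with Tween 20, after 15 min compound preincubation at room temperature. Fluorescence change, last versus first of five reads.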
* marks the source's active call; other numbers are inactive results; ? = inconclusive; nt = no result shown; [ ] = dose if it differs, or a comment. In the library only some 11% were active in any assay of this set; here they are far more common. Unless noted, calls follow the shape of the dose curve; as a rule, active = well fitted curve in the direction sought with a large enough effect; inconclusive = small, poorly fitted or top-dose-only effect, or another doubt; inactive = no such curve, though single readings can be large; an effect the other way counts as inactive or inconclusive. Unless noted, % is scaled to controls: 0 for no effect and ±100 for the full control effect.

SMILES	PNC assembly inh	IMPase Li cell	NPSR antag	ALDH1A1 block	IMPase inh	HPGD block
CCOC(=O)c1sc2nc(SCC#N)n(CCCN3CCCC3=O)c(=O)c2c1C	?	33%[38.3 µM]	-10%[46.1 µM]	0.79µM*	6	?
CCOc1ccc(N(CCCCO)C(=S)NC(=O)c2ccc(C)c(Br)c2)cc1	nt	15%	-24%	22µM*	nt	nt
CN1CCN(C(=O)C2=C[C@@H](c3ccc4c(c3)OCO4)C[C@@H](OCc3ccc(CO)cc3)O2)CC1	nt	0%	-7%	7%	nt	nt
C[C@@H](C(=O)NCc1ccc(S(C)(=O)=O)cc1)[C@H]1C[C@]1(C)[C@H](NC(=O)OCc1ccccc1)c1ccccc1	-9	19%	-10%	6.3µM*	nt	-19%
O=C(COc1ccccc1Cl)NC(=S)N1CCc2ccccc21	?	1%[38.3 µM]	2%[46.1 µM]	-6%	4	20µM*
NS(=O)(=O)c1ccc(NC(=O)C2(c3ccccc3)CCCC2)cc1	nt	2%	3%	5%	nt	nt
CCCC(C)c1nnc(NC(=O)C2CCCO2)s1 (stereo not drawn)	-8	50%[38.3 µM]	22%[46.1 µM]	3.5µM*	17	11µM*
COc1cccc(CNc2ccc(Br)cn2)c1O	48	8%[38.3 µM]	-5%[46.1 µM]	-1%	10	-18%
CCc1cccc2c(C(=O)COC(=O)c3nn(C)c(=O)c4ccccc34)c[nH]c12	-109*	6%[38.3 µM]	-19%[46.1 µM]	?	1	?
CCC1CCCCN1C(=O)c1noc(C(C)C)c1[N+](=O)[O-] (stereo not drawn)	?	-5%	20%	5%	-7	-12%
CCCn1nnnc1NC(=O)CSc1ccc(Cl)cc1	-27	1%[38.3 µM]	5%[46.1 µM]	6%	-1	16µM*
CCN(CC)S(=O)(=O)c1ccc(C)c(NC(=O)CSc2nc3ccccc3[nH]2)c1	-92*	9%	-17%	?	nt	-3%
Cc1noc(NS(=O)(=O)c2ccc(NC(=O)COc3ccc(Cl)cc3Cl)cc2)c1C	23	16%[38.3 µM]	-5%[46.1 µM]	10%	23	16µM*
O=C(NC(=S)Nc1cc(S(=O)(=O)N2CCOCC2)ccc1O)c1ccco1	nt	-1%	4%	25µM*	nt	nt
COc1cc(S(=O)(=O)N2CCOCC2)cc(C(=O)c2nccn2C)c1OC	-88*	-3%[38.3 µM]	-1%[46.1 µM]	1%	-1	-1%
CCCCCCn1c(SCCCC)nc2c1c(=O)[nH]c(=O)n2C	10	25%[38.3 µM]	-5%[46.1 µM]	-10%	0	-11%
Cn1c(=O)n(C)c2cc(NS(=O)(=O)c3ccc4c(c3)CCCC4)ccc21	-23	40%[38.3 µM]	-23%[46.1 µM]	1µM*	1	-2%
O=C1C2C3c4ccccc4C(c4ccccc43)C2c2nc3ccccc3n21 (stereo not drawn)	-100*	15%	?	0%	6	-5%
Nn1c(C2COc3ccccc3O2)n[nH]c1=S (stereo not drawn)	nt	nt	-22%	4.5µM*	nt	nt
COc1ccc(C(=O)COC(=O)C2CCN(S(=O)(=O)c3cccc4cccnc34)CC2)cc1	33	13%	19%	-4%	nt	-11%
O=C(NC1CCCCC1)c1nc2c(nnn2Cc2ccccc2Cl)c(=O)[nH]1	?	13%	-7%[46.1 µM]	?	2	4.5µM*
CCN(c1ccccc1)c1nc(=O)c2cccnc2s1	nt	6%	3%	20µM*	nt	nt
O=C(OCc1nc2ccccc2s1)[C@@H]1CCCN1S(=O)(=O)c1ccccc1F	?	31%[38.3 µM]	7%[46.1 µM]	7.9µM*	1	-16%
Oc1ccc(N2CCN(c3ncnc4sc5c(c34)CCC5)CC2)cc1	?	15%[38.3 µM]	?	?	11	-19%
CC(=O)n1cc([C@H]2C=C(C(=O)NCc3ccccc3)O[C@@H](OCc3ccc(CO)cc3)C2)c2ccccc21	nt	1%	32%	16µM*	nt	nt
SMILES	PNC assembly inh	IMPase Li cell	NPSR antag	ALDH1A1 block	IMPase inh	HPGD block
CCN1CCN(C(=O)c2cc3c(=O)n(C)c4ccccc4c3n2C)CC1	-19	48%[38.3 µM]	-5%[46.1 µM]	?	-9	-8%
Cc1ccc(-c2csc(N3N=C(c4ccccc4)/C(=C\c4ccc(N(C)C)cc4)C3=O)n2)cc1	11	-6%[38.3 µM]	-8%[46.1 µM]	3.5µM*	-5	-4%
COc1cc(C=C2C(=O)c3ccccc3C2=O)ccc1O	nt	nt	-2%	?	nt	nt
COc1ccc(/C(N)=N/OC(=O)N2CCOCC2)cc1	nt	-3%	-9%	16%	nt	nt
CCn1c(=O)c([N+](=O)[O-])c(NCCc2ccccc2)c2ccccc21	?	7%	-18%[46.1 µM]	?	11	16µM*
CCCCNC(=O)c1onc(CSc2ccccc2CC)c1C(=O)O	-109*	-2%[38.3 µM]	-15%[46.1 µM]	9%	-8	-28%
CC(C)COc1ccc(C(=O)NCc2ccco2)cc1	?	25%[38.3 µM]	-9%[46.1 µM]	?	8	16µM*
NC(=O)N1CCN(C(=O)c2ccco2)CC1	?	24%[38.3 µM]	?	20µM*	2	-14%
Cc1oc(-c2cccc(Cl)c2)nc1CN1CCC(C(=O)NCCCN2CCCC2=O)CC1	3	-20%[38.3 µM]	-2%[46.1 µM]	16%	1	-8%
Cn1c(SCc2nnc3n2CCCCC3)nc2ccccc21	-29	21%[38.3 µM]	3%[46.1 µM]	8%	0	25µM*
O=C1NC2(CCCCC2)C(=O)N1/N=C/c1ccc(O)cc1O	-4	57%[38.3 µM]	-11%[46.1 µM]	?	5	?
CCOC(=O)c1c(NC(=O)CSc2nnc(-c3ccccc3)o2)sc(C(C)=O)c1C	-20	?	3%[46.1 µM]	?	-25	18µM*
CS(=O)c1ccccc1-c1nc(-c2cccc(Cl)c2)no1 (stereo not drawn)	nt	-3%	-12%	-2%	nt	nt
O=C(Nc1nc(N2C(=O)c3ccccc3C2=O)n(-c2ccccc2)n1)c1ccccc1	10	1%	2%	3%	nt	-16%
CCOc1ccccc1-c1nn2c(Cc3ccccc3)nnc2s1	12	9%[38.3 µM]	?	?	9	?
Cn1c(=O)c2cc(S(=O)(=O)NCCC(=O)NC3CCCCCC3)ccc2n(C)c1=O	-10	19%[38.3 µM]	-8%[46.1 µM]	-5%	-4	-5%
CCOc1ccccc1C1C(C#N)=C(N)SC(N)=C1C#N	4	?	?	5%	-20	-17%
Cc1nnc(SCC(=O)NC23CC4CC(CC(C4)C2)C3)s1	nt	5%	3%	?	nt	nt
OCCC1CN(Cc2cccn2-c2cccnc2)CCN1Cc1ccc(F)cc1 (stereo not drawn)	nt	6%	-19%	4%	nt	nt
CC(C)CCc1noc(CN2CCN(c3ccc(Cl)cn3)CC2)n1	nt	19%	42%	4µM*	nt	nt
Cc1ccc(NC(=O)C(C)Sc2nc(=O)cc(N)n2-c2ccccc2)cc1 (stereo not drawn)	-21	19%[38.3 µM]	-8%[46.1 µM]	11µM*	3	-16%
COc1ccc(S(=O)(=O)O/N=C2\CCCc3ccccc32)cc1	18	28%[38.3 µM]	-8%[46.1 µM]	?	-1	-7%
COCCn1c(SCC(=O)Nc2ccc(NC(=O)c3ccco3)c(OC)c2)nc2ccccc2c1=O	14	5%[38.3 µM]	-15%[46.1 µM]	-197%	-2	?
O=C(Cc1ccccc1)NCCSCc1ccc(Cl)cc1	-7	1%[38.3 µM]	-8%[46.1 µM]	?	5	32µM*
CCOC(=O)c1cccc(NC(=O)CNS(=O)(=O)c2cccs2)c1	-100*	-2%	-7%[46.1 µM]	-5%	1	-10%
O=C(Nc1nnc(Cc2ccc(Cl)cc2)s1)C1CCCO1 (stereo not drawn)	nt	16%	5%	14µM*	nt	nt
O=C(NC(=S)Nc1cc([N+](=O)[O-])ccc1O)c1cccnc1	nt	0%	-16%	10µM*	nt	nt
